From PubChem BioAssay
Active and inactive are the calls of the source.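 How the source made its calls, unless noted: active means NADPH fluorescence slope more negative than the mean of all samples by about 3 SD, 99.7% confidence; inactive means the rest.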

target: Voltage-gated potassium channel subunit beta-2 (Rattus norvegicus) (UniProt P62483); assay: KvBeta positive modulators, primary screen, biochemical, NADPH fluorescence (AID 623); conditions: Recombinant KvBeta, NADPH fluorescence decrease slope, 10 min; at 10 µM; stronger effect = lower value;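 further: fluorescence intensity change per second fitted from 20 to 320 s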
Sequence (P62483 whole entry, looked up): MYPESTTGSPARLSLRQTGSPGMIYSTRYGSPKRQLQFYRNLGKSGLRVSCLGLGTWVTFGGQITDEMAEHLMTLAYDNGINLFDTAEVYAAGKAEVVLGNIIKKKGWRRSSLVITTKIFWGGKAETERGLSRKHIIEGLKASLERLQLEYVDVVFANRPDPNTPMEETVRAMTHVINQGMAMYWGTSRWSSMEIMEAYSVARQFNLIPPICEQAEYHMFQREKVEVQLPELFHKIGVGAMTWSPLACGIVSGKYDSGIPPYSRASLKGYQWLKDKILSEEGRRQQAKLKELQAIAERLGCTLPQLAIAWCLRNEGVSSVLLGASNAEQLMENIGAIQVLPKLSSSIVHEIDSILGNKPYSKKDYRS

NADPH fluorescence slope, inactive:
CCOCCCNC(=O)C(c1ccc(C)cc1)N(Cc1ccc2c(c1)OCO2)C(=O)c1cnccn1 (stereo not given) 4.1e-05, CCc1cccc2c(=O)c(C(=O)N3CCCCCC3)c[nH]c12 -5.1e-05, Cn1c(NC(=O)c2ccccc2NC(=O)C(C)(C)C)nc2ccccc21 5.8e-06, Cc1cccc(NC(=O)COc2ccc(Br)cc2)n1 6.5e-05, Cc1ccc(-c2ccc(=O)n(CC(=O)NCCCN3CCCCC3C)n2)cc1 (stereo not given) -1.9e-05, Cc1oc(-c2ccccc2F)nc1CS(=O)(=O)CC(=O)NCCCN1CCc2ccccc2C1 -5.3e-07, O=C(c1ccc(S(=O)(=O)N2CCOCC2)cc1)N(c1ccc(F)cc1)C1C=CS(=O)(=O)C1 (stereo not given) 1.6e-05, CCC1CCCCN1C(=O)Cn1c(C(=O)OC)cc2sc(Cl)cc21 (stereo not given) -2e-05, CC(=O)Nc1ccc(N=Cc2nc(-c3ccc(C)cc3)oc2O)cc1 1.5e-05, COc1ccc(S(=O)(=O)Nc2ccc(F)c(Cl)c2)cc1OC -2e-05, CCCCN(CC)CCCNC(=O)c1cc2c(=O)n(C)c3ccccc3c2n1C -4.2e-05, CC1(C)NC(=O)N(CN2C(=O)NC(C)(C)C2=O)C1=O -3.4e-05, CCOC(=O)c1cnn(-c2sc(C(=O)OCC)c(C)c2C(=O)OCC)c1N 2.2e-05, O=C(CCN1C(=O)C2C3C=CC(C3)C2C1=O)NC1CCCc2ccccc21 (stereo not given) -1.7e-05, COc1ccc(NC(=O)C(C)NS(=O)(=O)c2ccccc2)cc1Cl (stereo not given) 7.6e-06, CCOc1cc(C2C3=C(CCCC3=O)N(C)C3=C2C(=O)CCC3)cc(Cl)c1O 5.6e-06, CN(C)c1cccc2c(S(=O)(=O)Nc3ccccn3)cccc12 -1.7e-05, Cc1ccccc1-n1c(=O)cc(NCc2ccc3c(c2)OCO3)[nH]c1=O 1.9e-05, COc1ccc(-c2nc3cc(NC(=O)Cc4ccc(OC)c(OC)c4)ccc3o2)cc1 -4.6e-05, O=C(COc1ccccc1)NCC(c1cccs1)N1CCOCC1 (stereo not given) 0.000103, COc1ccc(OCCN2C(=O)NC(C)(c3ccc(C)cc3)C2=O)cc1 (stereo not given) -6.9e-05, CCOC(=O)c1ccc(Oc2nc(SC)nc(N(C)C)n2)cc1 7.8e-06, CCC(C)NC(=O)C1(C)CCC(=O)N1CCc1ccc(OC)c(OC)c1 (stereo not given) -8.3e-06, O=C(CN1CCN(c2ncccn2)CC1)Nc1ccccc1-n1cccc1 -6.7e-06, O=C1CCCN1Cc1ncnn1-c1ccccc1 -6.8e-05, CN(C)c1ccnc(NCc2ccccc2)c1C#N -3.6e-05, CCCc1cc(C(=O)Nc2ccc(C(C)=O)cc2)no1 1.4e-06, O=C(CN(CCc1ccccc1)C(=O)CNS(=O)(=O)c1ccccc1)NCC1CCCO1 (stereo not given) 2e-05, Cc1ccc(SCC(=O)NCCN2C(=O)CSC2=O)c(C)c1 -2.5e-05, COc1cc(C)c(N)cc1C(C)C -1.8e-05, O=C(CSc1ncnc2c1cnn2Cc1ccccc1)Nc1ccc2c(c1)OCCO2 -0.00015, O=C(Cn1ncc2c(=O)oc3ccccc3c21)NCC1CCCO1 (stereo not given) -1.2e-05, COc1ccccc1Oc1ccc(S(=O)(=O)N2CCOCC2)cc1S(=O)(=O)N1CCOCC1 5.2e-07, CCOC(=O)N1CCN(C(=O)c2ccc3c(SCC(=O)O)c4c(nc3c2)CCCC4)CC1 7.3e-06, CCc1nc(NCCCN2CCOCC2)c2oc3ccccc3c2n1 -3.3e-05, COc1ccc(OC)c(-c2nc3c(C)n[nH]c(=O)c3[nH]2)c1 -6.2e-05, O=C(Nc1cccc(-c2nnc(-c3ccccc3)o2)c1)C1CCCCC1 -1.7e-05, Cc1ccc(S(=O)(=O)Nc2cc(C(=O)O)ccc2N2CCCCC2)cc1 -2.5e-05, Cc1cc2n(n1)C(c1ccccc1)Nc1ccccc1-2 (stereo not given) -3.7e-05, Cc1ccc(C)c(C(=O)CC2(O)C(=O)N(C)c3ccccc32)c1 (stereo not given) -5.8e-05

target: Alpha-2C adrenergic receptor (Homo sapiens) (UniProt P18825); assay: modulators of alpha2C/GIRK thallium flux, primary screen, cell-based, HEK293 alpha2C/GIRK1/2 (AID 624;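 active means fluorescence slope after compound addition differing from the mean of all screened samples at 99.7% confidence, in either direction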;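 further: slope of fluorescence ratio to pre-addition baseline per second over 15 to 24 s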); conditions: thallium flux BTC fluorescence, at 10 µM, actives lie on both sides
Sequence (P18825 whole entry, looked up): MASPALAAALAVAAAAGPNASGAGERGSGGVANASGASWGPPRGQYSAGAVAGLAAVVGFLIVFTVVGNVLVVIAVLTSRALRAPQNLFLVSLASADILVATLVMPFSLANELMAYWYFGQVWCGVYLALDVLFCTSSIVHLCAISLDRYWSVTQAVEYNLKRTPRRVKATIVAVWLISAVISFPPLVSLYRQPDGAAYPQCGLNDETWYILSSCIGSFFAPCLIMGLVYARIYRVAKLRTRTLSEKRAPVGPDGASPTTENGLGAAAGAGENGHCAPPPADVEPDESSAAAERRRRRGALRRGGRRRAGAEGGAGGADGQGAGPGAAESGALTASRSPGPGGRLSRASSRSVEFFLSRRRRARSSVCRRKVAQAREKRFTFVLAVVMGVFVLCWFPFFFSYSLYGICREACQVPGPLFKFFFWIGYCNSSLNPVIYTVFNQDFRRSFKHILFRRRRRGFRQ

slope, inactive:
CCOCCCNC(=O)C(c1ccc(C)cc1)N(Cc1ccc2c(c1)OCO2)C(=O)c1cnccn1 (stereo not given) 0.00515, CCc1cccc2c(=O)c(C(=O)N3CCCCCC3)c[nH]c12 0.0048, Cn1c(NC(=O)c2ccccc2NC(=O)C(C)(C)C)nc2ccccc21 0.00774, Cc1cccc(NC(=O)COc2ccc(Br)cc2)n1 0.00667, Cc1ccc(-c2ccc(=O)n(CC(=O)NCCCN3CCCCC3C)n2)cc1 (stereo not given) 0.0058, Cc1oc(-c2ccccc2F)nc1CS(=O)(=O)CC(=O)NCCCN1CCc2ccccc2C1 0.00532, O=C(c1ccc(S(=O)(=O)N2CCOCC2)cc1)N(c1ccc(F)cc1)C1C=CS(=O)(=O)C1 (stereo not given) 0.0046, CCC1CCCCN1C(=O)Cn1c(C(=O)OC)cc2sc(Cl)cc21 (stereo not given) 0.00448, CC(=O)Nc1ccc(N=Cc2nc(-c3ccc(C)cc3)oc2O)cc1 0.00463, COc1ccc(S(=O)(=O)Nc2ccc(F)c(Cl)c2)cc1OC 0.00392, CCCCN(CC)CCCNC(=O)c1cc2c(=O)n(C)c3ccccc3c2n1C 0.00621, CC1(C)NC(=O)N(CN2C(=O)NC(C)(C)C2=O)C1=O 0.00531, CCOC(=O)c1cnn(-c2sc(C(=O)OCC)c(C)c2C(=O)OCC)c1N 0.00627, O=C(CCN1C(=O)C2C3C=CC(C3)C2C1=O)NC1CCCc2ccccc21 (stereo not given) 0.00567, COc1ccc(NC(=O)C(C)NS(=O)(=O)c2ccccc2)cc1Cl (stereo not given) 0.00596, CCOc1cc(C2C3=C(CCCC3=O)N(C)C3=C2C(=O)CCC3)cc(Cl)c1O 0.00638, CN(C)c1cccc2c(S(=O)(=O)Nc3ccccn3)cccc12 0.00542, Cc1ccccc1-n1c(=O)cc(NCc2ccc3c(c2)OCO3)[nH]c1=O 0.00889, COc1ccc(-c2nc3cc(NC(=O)Cc4ccc(OC)c(OC)c4)ccc3o2)cc1 0.00505, O=C(COc1ccccc1)NCC(c1cccs1)N1CCOCC1 (stereo not given) 0.00649, COc1ccc(OCCN2C(=O)NC(C)(c3ccc(C)cc3)C2=O)cc1 (stereo not given) 0.00469, CCOC(=O)c1ccc(Oc2nc(SC)nc(N(C)C)n2)cc1 0.00652, CCC(C)NC(=O)C1(C)CCC(=O)N1CCc1ccc(OC)c(OC)c1 (stereo not given) 0.00621, O=C(CN1CCN(c2ncccn2)CC1)Nc1ccccc1-n1cccc1 0.006, O=C1CCCN1Cc1ncnn1-c1ccccc1 0.00512, CN(C)c1ccnc(NCc2ccccc2)c1C#N 0.00526, CCCc1cc(C(=O)Nc2ccc(C(C)=O)cc2)no1 0.00619, O=C(CN(CCc1ccccc1)C(=O)CNS(=O)(=O)c1ccccc1)NCC1CCCO1 (stereo not given) 0.0066, Cc1ccc(SCC(=O)NCCN2C(=O)CSC2=O)c(C)c1 0.00367, COc1cc(C)c(N)cc1C(C)C 0.00295, O=C(CSc1ncnc2c1cnn2Cc1ccccc1)Nc1ccc2c(c1)OCCO2 0.00683, O=C(Cn1ncc2c(=O)oc3ccccc3c21)NCC1CCCO1 (stereo not given) 0.0073, COc1ccccc1Oc1ccc(S(=O)(=O)N2CCOCC2)cc1S(=O)(=O)N1CCOCC1 0.00572, CCOC(=O)N1CCN(C(=O)c2ccc3c(SCC(=O)O)c4c(nc3c2)CCCC4)CC1 0.00656, CCc1nc(NCCCN2CCOCC2)c2oc3ccccc3c2n1 0.00535, COc1ccc(OC)c(-c2nc3c(C)n[nH]c(=O)c3[nH]2)c1 0.00496, O=C(Nc1cccc(-c2nnc(-c3ccccc3)o2)c1)C1CCCCC1 0.00531, Cc1ccc(S(=O)(=O)Nc2cc(C(=O)O)ccc2N2CCCCC2)cc1 0.00575, Cc1cc2n(n1)C(c1ccccc1)Nc1ccccc1-2 (stereo not given) 0.00459, Cc1ccc(C)c(C(=O)CC2(O)C(=O)N(C)c3ccccc32)c1 (stereo not given) 0.00346
